# TDP1 block – inhibitors of human tyrosyl-DNA phosphodiesterase TDP1; Q9NUW8; recombinant TDP1, AlphaScreen DNA substrate cleavage; Potency, µM (titrated, usually from 130 µM), actives largely listed as inhibitors; actives 0.28% (n = 350,000); AID 485290; further: nearly all actives have a fitted effect of over 40% in size
# Target sequence (Q9NUW8 whole entry, looked up): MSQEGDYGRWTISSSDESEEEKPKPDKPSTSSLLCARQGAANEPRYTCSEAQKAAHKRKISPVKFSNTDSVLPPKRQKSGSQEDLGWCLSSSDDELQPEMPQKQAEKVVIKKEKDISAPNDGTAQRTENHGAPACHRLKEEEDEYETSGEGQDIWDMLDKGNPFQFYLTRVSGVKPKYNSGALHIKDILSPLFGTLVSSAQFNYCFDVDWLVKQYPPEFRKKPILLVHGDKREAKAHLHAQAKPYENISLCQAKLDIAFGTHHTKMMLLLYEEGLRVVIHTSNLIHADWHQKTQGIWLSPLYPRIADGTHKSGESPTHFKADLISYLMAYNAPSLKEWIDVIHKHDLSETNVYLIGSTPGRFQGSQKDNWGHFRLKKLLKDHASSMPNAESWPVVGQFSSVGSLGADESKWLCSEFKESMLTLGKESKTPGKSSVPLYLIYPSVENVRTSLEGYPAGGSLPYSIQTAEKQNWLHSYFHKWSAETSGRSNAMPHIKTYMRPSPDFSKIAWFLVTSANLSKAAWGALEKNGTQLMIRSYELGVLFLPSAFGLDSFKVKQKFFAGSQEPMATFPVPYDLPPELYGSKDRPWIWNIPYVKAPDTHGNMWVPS
#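 Signal: AlphaScreen proximity between streptavidin donor and anti-FITC acceptor beads on intact substrate. Reaction: Tdp1 1 nM, substrate 15 nM final, 5 min RT after 15 min compound preincubation.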
# IL1B secr inh – inflammasome signaling inhibition, IL-1 beta readout. THP-1 LPS/ATP IL-1B secretion, AlphaLISA, 16 h; hits give low values. activity change, % at 57.5 µM. actives 4.7% (n = 360,000). AID 743279; in the data active means activity change below about -50%; inconclusive means mostly about -30% to -49%
#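 THP-1 cells pretreated 1 hr with compounds (up to 57.5 uM final), then stimulated with LPS (250 ng/mL final) plus ATP (1.25 mM final); secreted IL-1B measured by AlphaLISA after 16 hr, decreased signal indicating inhibition.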
# ELG1 DNA repair – blocks ELG1-dependent DNA repair in HEK293T cells; HEK293T ELG1-luciferase reporter, luminescence, 16 h; DNA damage induced by 5-fluorouridine; Potency, µM (doses to about 46.1 µM), actives largely listed as inhibitors; actives 2.3% (n = 330,000); AID 504467; further: nearly all actives have a fitted effect of over 55% in size
#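 In this reporter screen, reduction of luminescence relative to DMSO vehicle indicated activity. Compounds and 5-fluorouridine were added together to 2,000 cells per well, incubated for 16 hr at 37 °C, then developed with ONE-Glo.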
# Giardia kill – Giardia lamblia killing | Giardia lamblia trophozoite viability | activity change, % at 7.66 µM, hits read low | actives 0.15% (n = 340,000) | AID 540267; in the data active means activity change below about -80%; inconclusive means between about -30% and that limit;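 further: parasites exposed to compound for two days anaerobically before the ATP read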
#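 Compounds were tested on trophozoites seeded at 100 cells/well and held 48 hrs at 37 deg C anaerobically. An ATP-based luminescent kit measured the remaining live cells.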
# TDP1 cell CPT – DT40-hTDP1 cell growth loss with CPT. chicken DT40 Tdp1-/-;hTDP1 cells + 20 nM CPT, ATP luminescence, 48 h. Potency, µM (top dose mostly 46.2 µM), actives largely listed as inhibitors. actives 12% (n = 420,000). AID 686979; further: nearly all actives have a fitted effect of over 55% in size
#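 Chicken DT40 Tdp1-/- cells complemented with human TDP1, 400 cells/well, exposed to compounds plus 20 nM camptothecin for at least 48 h at 37 C; viability read as ATP content by CellTiter-Glo luminescence.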
# DT40 TDP1 no CPT – qHTS for Inhibitors of human tyrosyl-DNA phosphodiesterase 1 (TDP1): qHTS in cells in absence of CPT; DT40 Tdp1-/- hTDP1 cells, no CPT, ATP luminescence, 48 h; Potency, µM (titrated, usually from 46.2 µM), actives largely listed as inhibitors; actives 15% (n = 420,000); further: nearly all actives have a fitted effect of over 55% in size
#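 Growth of hTDP1-complemented DT40 Tdp1-knockout cells is measured by ATP luminescence after at least 48 hr compound exposure at 37 °C, with DMSO substituting for the 20 nM CPT used in the parallel screen.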
# Hits are given with their value; 0 = inactive; ? = inconclusive; - = no result given; [ ] = remark or other dose. A selection: hits, their analogues and other compounds. The true share with any hit is near 19%. Unless noted, the call rests on the fitted dose curve; in most records, active means well fitted curve in the direction sought with a large enough effect; inconclusive means small, poorly fitted or top-dose-only effect, or another doubt; inactive means no such curve, though single readings can be large; an effect the other way counts as inactive or inconclusive.
SMILES,TDP1 block,IL1B secr inh,ELG1 DNA repair,Giardia kill,TDP1 cell CPT,DT40 TDP1 no CPT
O=C1NCN(c2ccccc2)C12CCN(C(c1cccs1)c1nnnn1-c1ccc3c(c1)OCCO3)CC2 (stereo not given),-,0,-,-,18µM,16µM
COc1ccc(CCNC(=O)c2c(N)n(CCN3CCOCC3)c3nc4ccccc4nc23)cc1,0,?,?,0,21µM,18µM
COc1ccc(-n2c(/C=C3\C(=O)Nc4ccccc43)nc3ccccc3c2=O)cc1,0,0,0,0,?,?
CCc1nc2c(OCc3ccc(C(F)(F)F)cc3)cccn2c1N(C)C(=O)C(C)C,-,0,-,-,?,25.9µM
CC1/C=C/C=C/CC/C=C/C=C/C=C/C=C/C(OC2OC(C)C(O)C(N)C2O)CC2O[C@](O)(CC(O)C(O)CCC(O)CC(O)CC(O)CC(=O)OC(C)C(C)C1O)CC(O)C2C(=O)O (stereo not given in full),0,-,-,-,0,0
O=C(c1ccncc1)N1CCC[C@@]2(CCN(Cc3nccs3)C2)C1,-,-,-,-,0,0
CC(C)N1C(=O)c2ccccc2NS1(=O)=O,0,-,-,-,0,0
O=C1NC(=O)N(Cc2ccc(F)cc2)C(=O)/C1=C\C=C\c1ccco1,-,-95.6,?,?,7.31µM,7.31µM
CN1c2ccc([N+](=O)[O-])cc2CC2(C(=O)NC(=O)N(c3ccccc3)C2=O)C1c1ccccc1 (stereo not given),0,0,0,0,13µM,18µM
NCC(=O)c1ccc(Br)cc1,-,-,-,-,0,0
CCCCCCn1c(=O)c(C(=O)Nc2c(C)n(C)n(-c3ccccc3)c2=O)c(O)c2ccccc21,-,0,0,0,5.2µM,6.5µM
COc1cc(CC(=O)OCC2=C[C@H]3[C@@H]4C(C)(C)[C@]4(OC(C)=O)[C@H](OC(=O)Cc4ccccc4)[C@@H](C)[C@]3(O)[C@@H]3C=C(C)C(=O)[C@@]3(O)C2)ccc1O,0,-,-,-,-,-
Cc1c(N=Cc2c(O)n(Cc3ccccc3)c(=O)[nH]c2=O)c(=O)n(-c2ccccc2)n1C,0,-72,0,0,0,0
Cc1ccsc1CNCCc1ccc(F)cc1,0,?,0,0,?,0
Clc1ccc(CCC(Cn2ccnc2)Sc2c(Cl)cccc2Cl)cc1 (stereo not given),-,0,?,0,?,26µM
CCC(C)C1NC(=O)C(C(C)=O)=C1O (stereo not given),-,0,0,0,16.4µM,?
COc1ccc(N2CCN(C(=O)CCCCCn3c(=S)[nH]c4ccc(N5CCOCC5)cc4c3=O)CC2)cc1,-,0,-,-,4.11µM,2.91µM
COC(=O)C1=C(c2cccc(C#N)c2)C[C@@H]2CC[C@H]1N2C(=O)NCc1cc(C)oc1C(F)(F)F,0,0,0,0,?,?
Cc1cccc(-n2c(/C=C/c3c(C)[nH]c4ccccc34)nc3ccccc3c2=O)c1,0[12.3 µM],-,-,-,?,?
c1ccc2c(c1)[nH]c1cnccc12,0,0,?,0,0,0
CC(=O)C1CCC2C3CCC4CC(O)CCC4(C)C3CCC12C#N (stereo not given),-,0,-,-,?,?
NC(Cc1ccc(Cl)cc1)c1csc(Nc2cnccn2)n1 (stereo not given),-,?,-,-,0,0
Cn1nc(-c2ccc(OCC(=O)N3CCN(Cc4ccccc4)CC3)cc2)c2ccccc2c1=O,0,0,?,0,13µM,6.51µM
c1ccc(P(c2ccccc2)c2ccccn2)cc1,-,0,0,0,5.2µM,5.2µM
COc1ccccc1CN1CC[C@@]2(CCCN(C(=O)Oc3ccccc3)C2)C1,-,-,-,-,0,?
COC1=CC(=O)OC(CCc2ccccc2)C1 (stereo not given),0,-,-,-,-,-
C[C@H](O)[C@H]1CC[C@H]2[C@@H]3CCC4=CC(=O)CC[C@]4(C)[C@H]3CC[C@]12C,0,0,?,0,0,0
C[C@]1(O)CCC2C3CC[C@H]4C[C@@H](OC(=O)[C@@H](N)CCCCN)CC[C@]4(C)C3CC[C@@]21C (stereo not given in full),-,0,-,-,?,25.9µM
COc1c(C(C)(C)C)cc([N+](=O)[O-])c(C)c1[N+](=O)[O-],0,-,-,-,-,-
